# Methyltransferases: Primary Screen for Target Class Profiling of Small Molecule Inhibitors of Methyltransferases; calls only at 40 µM; purified enzyme, MTase-Glo SAH luminescence; stronger effect = lower value; hit rate 3.9% among 25,000; call rule not given here
#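 Each enzyme was reacted with SAM and its substrate, with compounds tested once at 40 uM; SAH formed was read by MTase-Glo luminescence.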
# Numbers without * were called inactive; i = inactive; + = active, no number. This is one part of a sample in which hits are shown more often than they occur. % is scaled to controls: 0 for no effect and ±100 for the full control effect.
SMILES,Methyltransferases
CC1CCN(S(=O)(=O)c2ccc3c(ccn3CC(=O)NCCC3=CCCCC3)c2)CC1,i
Cn1nccc1C(=O)N1CCC(c2nc(CCOCC3CCCC3)no2)C1 (configuration not stated),i
CCOC(=O)c1cccc(N2C(=O)c3cc(C(=O)OCC)nn3CC2(C)C(=O)NCCC(C)C)c1 (configuration not stated),i
Nc1ncnc2c1ncn2[C@@H]1O[C@H](CO)C[C@H]1O,i
COc1cc(/C=C/C(=O)OC2CC3CCC2(C)C3(C)C)ccc1O (configuration not stated),i
O=C(NCCc1ccccc1)Nc1cccn2ncnc12,i
CC(C)CCN1C(=O)c2ccc(-c3ccco3)n2CC1(C)C(=O)NC1CCCC1 (configuration not stated),i
COc1c2c(c(C)c3c1C(=O)OC3)OC1(C)CC(O)C34OC(OC)(CC(O)C3(C)C1C2)OC4(C)C (configuration not stated),+
O=C(c1cc(-c2ccsc2)c2nncn2n1)N1CCN(Cc2ccccc2)CC1,i
O=S(=O)(c1ccccc1)N1CC(c2nc(Cc3cccnc3)no2)C1,i
Cc1cc(S(=O)(=O)N2CCCC2c2noc(COc3ccc(F)cc3)n2)ccc1F (configuration not stated),i
N.N.O=C(O)C1(C(=O)O)CCC1.[Pt+2],+
CCCc1cc2c(N3CCN(C4=NCC(C)(C)S4)CC3)ncnc2s1,+
COC(=O)C1=CO[C@@H](O[C@@H]2O[C@H](CO)[C@@H](O)[C@H](O)[C@H]2O)[C@@H]2C(COC(C)=O)=C[C@H](O)[C@H]12,i
C=C1CCC2C(C)(C)CC(O)CC2(C)C1CCC(C)CCOC(=O)CCC(=O)O (configuration not stated),i
CCN1CCN(C(=O)c2ccc(-c3nnc4ccc(NC(=O)C5CC5)cn34)cc2)CC1,i
COc1cc(F)ccc1-c1nccc2c(=O)cc(-c3cnn(C)c3)oc12,i
COc1cc(/C=C/C(=O)O[C@@H]2C[C@@](O)(C(=O)O)C[C@@H](O)[C@@H]2O)ccc1O,i
Cc1nc(C)c(C(=O)N2CCC3(CC2)NC(=O)CC3C(=O)O)s1 (configuration not stated),i
CNC(=O)[C@@H](CC(C)C)N1CCC[C@H]1C(=O)N[C@@H](CO)CC(C)C,i
COc1ccc(/C=C\C(=O)O)c(O[C@@H]2O[C@H](CO)[C@@H](O)[C@H](O)[C@H]2O)c1,i
CCc1nc2cc(N3CCC(C(=O)NCc4cccnc4)CC3)cnc2nc1CC,i
COc1cccc(CNC(=O)N2Cc3c(sc4c3CCCC4)-n3cccc3C2c2cc(F)cc(F)c2)c1 (configuration not stated),i
CCOC(=O)c1cc2n(n1)CC(C)(C(=O)NC1CCCCC1)N(c1cccc(OC)c1)C2=O (configuration not stated),i
CC(C)Cn1c(=O)c2ccc(C(=O)NC(C)C)cc2n2c(SCc3ccc(Cl)cc3)nnc12,i
SMILES,Methyltransferases
CCCn1c(=O)c2ccc(C(=O)NC3CCCC3)cc2n2c(=O)n(Cc3ccc(C)cc3)nc12,i
O=C(CCc1nnc2n(Cc3ccccc3)c(=O)c3ccccc3n12)N1CCN(c2ncccn2)CC1,i
O=C(Nc1ccc(Oc2cccnc2)cc1)C1CCN(CCCc2ccccc2)CC1,i
C[C@H]1[C@H](C)CC[C@]2(C(=O)O)CC[C@]3(C(=O)O)C(=CCC4[C@@]5(C)CC[C@H](O[C@@H]6O[C@H](C)[C@@H](O)[C@H](O)[C@H]6O)C(C)(C)C5CC[C@]43C)[C@H]12 (some centres not stated),i
C[C@]1(C2CCCC2)Cc2cc(OCC(=O)O)c(Cl)c(Cl)c2C1=O,+
CC1=C(C(=O)OC2CCCCC2)C(c2ccc([N+](=O)[O-])cc2)C2=C(CC(C)(C)CC2=O)N1 (configuration not stated),+
C[C@@H]1CN(C2(C(=O)NCc3n[nH]c4c3CCC4)Cc3ccccc3C2)C[C@H](C)O1,i
CC1CCC(NC(=O)C2(C)Cn3c(cc4sccc43)C(=O)N2Cc2cccc(Cl)c2)CC1 (configuration not stated),i
CC(C)CCNC(=O)C1c2c(n(C)c3ccccc23)SCC(=O)N1c1cccc(F)c1 (configuration not stated),i
CC1CCCCC1NC(=O)C1(C)Cn2c(nc3ccccc32)C(=O)N1Cc1cccs1 (configuration not stated),i
COc1cc(-c2cc(-c3cccc(O)c3)cnc2N)cc(OC)c1OC,i
CC1CC(=O)C2=C(O1)OC1(C)CCC3C(C)(C)C=CC(=O)C3(C)C1C2 (configuration not stated),+
CC(C)(C[C@@](O)(Cc1cc2ccncc2[nH]1)C(F)(F)F)c1cc(F)ccc1O,+
Cc1ncc(CCCN(C)C)cc1Nc1ncc2c(n1)-c1ccc(C(F)(F)F)cc1NC(=S)C2,+

# Source: PubChem (National Center for Advancing Translational Sciences (NCATS))
